This note sets out measurements from PubChem BioAssay AID588738 (National Center for Advancing Translational Sciences (NCATS), 2011).

Molecules are shown by their SMILES. Calls of active or inactive are those of the source. No rule for the calls is given here.

A short description of the assay: High Content Assay for Compounds that inhibit the Assembly of the Perinucleolar Compartment:Cell Migration SAR. To be noted: PC3M 3D collagen invasion, Hoechst imaging, 5 d. The text has this:
The perinucleolar compartment (PNC) is a non-membrane-bound nuclear subdomain that is associated with but structurally distinct from the nucleolus. The PNC is a heritable trait, in which the number of PNCs per cell in daughter cells often mimics that of their mother cells. The PNC is heterogeneous in shape, is stable through interphase, disassembles during mitosis, and reassembles in early G1. The PNC is concentrated with newly synthesized RNA polymerase III (pol III) RNAs (MRP RNA, RNAse P H1 RNA, hY RNAs[hY1, 2, 5], Alu RNA, and SRP [7SL] RNA) and RNA binding proteins (nucleolin, PTB, CUG-BP, KSRP, Raver1, Raver2, and Rod). […] In collaboration between Sui Huang from Northwestern University and the NCGC, a high content assay was developed and screened. The hits were then tested in follow-up assays. High-content tumor cell migration assays in 3-dimensional extracellular matrices are powerful tools for modeling and understanding the biology of this critical step in the process of metastasis. However, most of the available methods are not amenable to the throughput required by studies of comparative pharmacology or small scale screening. For this reason, we worked with BellBrook Labs(R) to test our compounds in their automated high-content tumor cell invasion assays.[35] […]
Consider `N=c1c2c(-c3ccccc3)c(-c3ccccc3)n(Cc3ccccc3)c2ncn1C1CCC(O)CC1` (stereo unspecified), for which the Potency was 3.98 µM (active).
